Reference: PubChem BioAssay
For part of these data: Entries with a potency or affinity are not part of this list. Calls of active or inactive are those of the source. Unless noted, no rule for the calls is given here.

What was measured:
[1] = antimalarial activity against Dd2 strain (AID 2302;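 active = growth inhibition above 50% at the single 2 µM test dose, taken to imply half-maximal potency below 2 µM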;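 also: 0% = DMSO untreated growth and 100% = chloroquine plus artemisinin killed control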); details: P. falciparum Dd2 in RBCs, LDH growth readout, 72 h; at 2 µM; hits give high values
[2] = HepG2 cytotoxicity, primary screen, cytotoxicity control for P. falciparum antimalarial project, cell-based, ATP luminescence (AID 2303;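 active = inhibition above 50%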;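 also: 0% = DMSO wells and 100% = digitonin-killed cells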); details: HepG2 viability, 24-48 h, at 10 µM, hits give high values
[3] = target: L-lactate dehydrogenase (Plasmodium falciparum (isolate CDC / Honduras)) (UniProt Q27743); assay: PfLDH activity inhibition – cell lysate, 3D7 strain, counter-screen for P. falciparum growth inhibition project (AID 2304);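 also: 0% = vehicle and 100% = reference inhibitor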; details: P. falciparum 3D7 crude extract, LDH APAD/NBT absorbance; at 2 µM; hits give high values
L-lactate dehydrogenase (Plasmodium falciparum (isolate CDC / Honduras)), sequence (Q27743 whole entry, looked up): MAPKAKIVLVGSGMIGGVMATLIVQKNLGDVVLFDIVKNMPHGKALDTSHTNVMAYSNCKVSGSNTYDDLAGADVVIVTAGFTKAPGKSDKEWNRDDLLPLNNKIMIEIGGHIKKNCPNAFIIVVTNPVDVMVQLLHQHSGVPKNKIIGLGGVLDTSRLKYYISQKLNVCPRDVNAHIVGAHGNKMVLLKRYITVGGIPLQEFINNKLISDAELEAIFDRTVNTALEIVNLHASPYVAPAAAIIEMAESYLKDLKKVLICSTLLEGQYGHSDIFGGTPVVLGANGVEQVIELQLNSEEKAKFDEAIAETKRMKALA

[4] = inhibition of 3D7 malaria parasite growth – strain 3D7 (AID 2306);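 also: 0% = DMSO wells and 100% = chloroquine plus artemisinin control wells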; details: P. falciparum 3D7 erythrocytic growth, LDH absorbance, 72 h; at 2 µM; hits give high values
[5] = target: Calcium-dependent protein kinase 1 (Plasmodium falciparum (isolate 3D7)) (UniProt P62344); assay: PfCDPK1 kinase inhibitors, biochemical, TCAMS library (AID 1159585; cut-off not given, nearly all actives have IC50 up to about 0.98 µM;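 also: inhibitors leave more ATP so luminescence rises with inhibition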); details: recombinant PfCDPK1, Kinase-Glo ATP depletion luminescence
Calcium-dependent protein kinase 1 (Plasmodium falciparum (isolate 3D7)), sequence (P62344 whole entry, looked up): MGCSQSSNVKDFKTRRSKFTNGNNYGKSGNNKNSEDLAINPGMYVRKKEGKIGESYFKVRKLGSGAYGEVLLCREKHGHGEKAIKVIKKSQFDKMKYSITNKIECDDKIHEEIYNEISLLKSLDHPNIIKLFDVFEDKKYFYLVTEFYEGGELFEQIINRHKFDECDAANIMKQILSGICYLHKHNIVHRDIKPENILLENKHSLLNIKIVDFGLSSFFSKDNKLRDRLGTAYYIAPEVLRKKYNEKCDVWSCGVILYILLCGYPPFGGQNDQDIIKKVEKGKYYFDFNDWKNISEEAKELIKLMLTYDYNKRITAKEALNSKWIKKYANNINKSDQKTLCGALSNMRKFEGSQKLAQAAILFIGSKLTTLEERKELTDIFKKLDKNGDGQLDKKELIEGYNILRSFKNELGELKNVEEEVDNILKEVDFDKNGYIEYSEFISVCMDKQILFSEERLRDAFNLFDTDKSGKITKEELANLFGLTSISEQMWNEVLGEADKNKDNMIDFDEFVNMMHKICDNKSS

[6] = target: Plasmodium falciparum protein kinase 6 (PK6, PF3D7_1337100) (UniProt Q8IDW1); assay: PfPK6 kinase inhibitors, biochemical, TCAMS library (AID 1159586); details: recombinant PfPK6, Kinase-Glo ATP depletion luminescence
Plasmodium falciparum protein kinase 6 (PK6, PF3D7_1337100), sequence (Q8IDW1 1-305): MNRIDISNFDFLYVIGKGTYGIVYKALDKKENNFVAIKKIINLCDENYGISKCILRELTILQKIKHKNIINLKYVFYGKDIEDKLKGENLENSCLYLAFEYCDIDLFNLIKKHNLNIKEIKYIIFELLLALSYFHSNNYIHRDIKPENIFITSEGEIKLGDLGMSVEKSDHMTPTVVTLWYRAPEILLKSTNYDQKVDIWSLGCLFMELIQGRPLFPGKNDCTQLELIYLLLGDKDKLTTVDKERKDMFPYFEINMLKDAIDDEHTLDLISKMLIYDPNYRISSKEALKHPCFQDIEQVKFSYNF

[7] = target: Protein kinase 7 (PK7), Plasmodium falciparum 3D7 (PF3D7_0213400) (UniProt Q7YTF7); assay: inhibition of Plasmodium PK7 catalytic activity – biochemical, TCAMS antimalarial set, Kinase-Glo luminescence (AID 1159587); details: recombinant PfPK7, Kinase-Glo ATP depletion luminescence
Protein kinase 7 (PK7), Plasmodium falciparum 3D7 (PF3D7_0213400), sequence (Q7YTF7 1-343): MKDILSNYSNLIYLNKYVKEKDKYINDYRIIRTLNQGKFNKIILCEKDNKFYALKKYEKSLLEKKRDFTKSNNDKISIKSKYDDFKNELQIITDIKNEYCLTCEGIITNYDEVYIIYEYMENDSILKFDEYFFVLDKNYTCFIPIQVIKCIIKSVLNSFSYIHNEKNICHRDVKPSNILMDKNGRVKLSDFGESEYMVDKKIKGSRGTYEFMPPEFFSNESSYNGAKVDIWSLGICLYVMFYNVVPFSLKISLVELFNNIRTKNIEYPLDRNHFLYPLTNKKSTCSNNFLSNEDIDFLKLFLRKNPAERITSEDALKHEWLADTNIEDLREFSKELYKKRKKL

[8] = target: Calcium-dependent protein kinase 4 (Plasmodium falciparum (isolate 3D7)) (UniProt Q8IBS5); assay: PfCDPK4 kinase inhibitors, biochemical, TCAMS library (AID 1159588; cut-off not given, nearly all actives have IC50 up to about 0.91 µM); details: recombinant PfCDPK4, Kinase-Glo ATP depletion luminescence
Calcium-dependent protein kinase 4 (Plasmodium falciparum (isolate 3D7)), sequence (Q8IBS5 whole entry, looked up): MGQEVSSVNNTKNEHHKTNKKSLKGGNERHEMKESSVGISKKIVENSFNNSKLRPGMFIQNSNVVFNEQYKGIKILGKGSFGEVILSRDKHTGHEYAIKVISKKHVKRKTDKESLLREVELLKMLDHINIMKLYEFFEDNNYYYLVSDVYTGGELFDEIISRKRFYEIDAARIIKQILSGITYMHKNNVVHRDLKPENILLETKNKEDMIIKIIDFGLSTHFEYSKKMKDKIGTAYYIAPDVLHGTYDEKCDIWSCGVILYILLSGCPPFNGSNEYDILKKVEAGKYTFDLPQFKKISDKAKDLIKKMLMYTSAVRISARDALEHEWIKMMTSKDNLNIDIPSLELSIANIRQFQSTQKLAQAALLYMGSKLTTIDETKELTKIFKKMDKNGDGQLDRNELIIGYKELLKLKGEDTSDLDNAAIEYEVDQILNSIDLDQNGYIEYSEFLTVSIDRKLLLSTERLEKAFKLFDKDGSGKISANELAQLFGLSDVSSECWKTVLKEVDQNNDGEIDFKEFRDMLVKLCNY

COc1ccccc1CN1CCC(NC(=O)c2ccc(-c3cccc(C(F)(F)F)c3)s2)CC1
inactive: growth inhibition [1] 12% | inhibition [3] -2% | outcome [5] | outcome [6] | outcome [7] | outcome [8]
active: inhibition [2] 83% | growth inhibition [4] 85%

CCCCCN1CCCC1CNS(=O)(=O)c1cccc(C(=O)Nc2cccc(C(F)(F)F)c2)c1 (stereo not drawn)
inactive: growth inhibition [1] 12% | inhibition [2] 15% | inhibition [3] 4% | outcome [5] | outcome [6] | outcome [7] | outcome [8]
active: growth inhibition [4] 96%

O=C(Nc1ccc(-c2nc3ccccc3[nH]2)cc1)c1ccc(Cl)c([N+](=O)[O-])c1
inactive: growth inhibition [1] 4% | inhibition [2] 6% | inhibition [3] 1% | outcome [5] | outcome [6] | outcome [7] | outcome [8]
active: growth inhibition [4] 99%

Cc1nc2nc(N)nc(N)c2c(C)c1Cc1ccccc1I
active: inhibition [2] 63% | growth inhibition [4] 96%
inactive: growth inhibition [1] -5% | inhibition [3] 5% | outcome [5] | outcome [6] | outcome [7] | outcome [8]

Cc1nc2nc(N)nc(N)c2c(C)c1Cc1ccccc1Cl
inactive: growth inhibition [1] -2% | inhibition [3] -3% | outcome [5] | outcome [6] | outcome [7] | outcome [8]
active: inhibition [2] 63% | growth inhibition [4] 93%

CCCCCCN1CCCN(Cc2ccc(C(=O)Nc3ccc(C)c(F)c3)cc2)CC1
inactive: inhibition [2] 47% | inhibition [3] 0% | outcome [5] | outcome [6] | outcome [7] | outcome [8]
active: growth inhibition [1] 58% | growth inhibition [4] 92%

Nc1nc(Nc2ccc(Cl)cc2)nc2ccccc12
active: growth inhibition [4] 101%
inactive: growth inhibition [1] 21% | inhibition [2] 6% | inhibition [3] -2% | outcome [5] | outcome [6] | outcome [7] | outcome [8]

CC[C@H](NC(=O)c1c(CN2CCC(N3CCCCC3)CC2)c(-c2ccccc2)nc2c(Cl)c(O)ccc12)c1ccccc1
inactive: inhibition [2] -1% | inhibition [3] -3% | outcome [5] | outcome [6] | outcome [7] | outcome [8]
active: growth inhibition [1] 66% | growth inhibition [4] 101%

O=C(NCCCc1ccccc1)c1ccc(O)c(-c2cc(Cl)cc(Cl)c2)c1
inactive: inhibition [2] -1% | inhibition [3] -3% | outcome [5] | outcome [6] | outcome [7] | outcome [8]
active: growth inhibition [1] 98% | growth inhibition [4] 99%

Cc1ccc(NC(=O)c2cn(-c3ccccc3)nc2-c2ccc(F)cc2)cc1[N+](=O)[O-]
active: growth inhibition [4] 92%
inactive: growth inhibition [1] 38% | inhibition [2] 6% | inhibition [3] 8% | outcome [5] | outcome [6] | outcome [7] | outcome [8]

CCc1c[nH]c2c(N3CCCC3=O)cc(C(=O)N[C@@H](Cc3ccccc3)[C@H](O)CNC(C)(C)c3cccc(OC)c3)cc12
inactive: inhibition [2] 0% | inhibition [3] 2% | outcome [5] | outcome [6] | outcome [7] | outcome [8]
active: growth inhibition [1] 98% | growth inhibition [4] 93%

NC1CCN(Cc2cccc(-c3csc(-c4nc5ccccc5[nH]4)c3)c2)C1 (stereo not drawn)
inactive: growth inhibition [1] 10% | inhibition [2] 10% | inhibition [3] 2% | outcome [5] | outcome [6] | outcome [7] | outcome [8]
active: growth inhibition [4] 99%

CNC(=S)NCc1cnc2ccccn12
active: growth inhibition [4] 97%
inactive: growth inhibition [1] -2% | inhibition [2] -2% | inhibition [3] 3% | outcome [5] | outcome [6] | outcome [7] | outcome [8]

NC1=NC2(CCCCC2)N(OCCCOc2cc(Cl)c(Cl)cc2Cl)C(N)=N1
inactive: inhibition [3] -11% | outcome [5] | outcome [6] | outcome [7] | outcome [8]
active: growth inhibition [1] 98% | inhibition [2] 62% | growth inhibition [4] 94%

CO/C(=C\C=C\c1cc2cc(Cl)c(Cl)cc2[nH]1)C(=O)NC1CCN(CCOc2ccccc2)CC1
active: growth inhibition [1] 94% | growth inhibition [4] 101%
inactive: inhibition [2] 35% | inhibition [3] -3% | outcome [5] | outcome [6] | outcome [7] | outcome [8]

CC(C)CNCc1ccc(-c2cccc(CNc3ccc4ncccc4c3)c2)cc1
inactive: growth inhibition [1] 31% | inhibition [2] 29% | inhibition [3] -2% | outcome [5] | outcome [6] | outcome [7] | outcome [8]
active: growth inhibition [4] 96%

O=C(Nc1nc(-c2ccccn2)cs1)c1ccccc1COc1ccccc1
active: growth inhibition [4] 83%
inactive: growth inhibition [1] 42% | inhibition [2] 34% | inhibition [3] -2% | outcome [5] | outcome [6] | outcome [7] | outcome [8]

COc1cc(OC)c(OC)cc1C=NNc1cc(C)nc2ccccc12
active: growth inhibition [1] 95% | growth inhibition [4] 100%
inactive: inhibition [2] 5% | inhibition [3] 0% | outcome [5] | outcome [6] | outcome [7] | outcome [8]

COc1ccc(O)c(Cc2cnc3nc(N)nc(N)c3c2C)c1
active: growth inhibition [1] 74% | inhibition [2] 56% | growth inhibition [4] 94%
inactive: inhibition [3] 5% | outcome [5] | outcome [6] | outcome [7] | outcome [8]

COc1ccc(C2CCN(CCCNC(=O)c3ccc(NC(=O)c4ccc(Cl)cc4)cc3)CC2)c(OC)c1
inactive: inhibition [2] 26% | inhibition [3] 3% | outcome [5] | outcome [6] | outcome [7] | outcome [8]
active: growth inhibition [1] 58% | growth inhibition [4] 99%

COC(=O)[C@@H](NC(=O)[C@@H](Nc1ccc(C#N)c2ccccc12)C(C)(C)C)c1ccc(O)cc1
inactive: inhibition [2] -4% | inhibition [3] 1% | outcome [5] | outcome [6] | outcome [7] | outcome [8]
active: growth inhibition [1] 74% | growth inhibition [4] 101%
